Laboratory results from the supplement of paper PMC3545927.
The list shows a part of the results. The hit rate among all sequences tested is not known here.

Molecular target: furin, P09958
Test: furin cleavage Z-score vs untreated control; higher = more cleavage, active = 3.5 or more, inactive = 1 or less, 8 variable residues between constant flanks
How it was run: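 Cleavage by purified furin was measured on 8-mer peptides fused to a cDNA oligonucleotide and held on magnetic beads by their N-terminus. Reactions (0.01 ml, 1:10 enzyme:substrate) ran 7.5, 15 or 30 min in 50 mM HEPES pH 7.5 with CaCl2 and NaCl. Released DNA was adapter-tagged by PCR and sequenced, with read counts giving abundance. Log counts versus furin-free reactions were lowess-adjusted and scaled by median absolute deviation to give the cleavage Z-score.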

Chain of furin, P09958 (P09958 whole entry): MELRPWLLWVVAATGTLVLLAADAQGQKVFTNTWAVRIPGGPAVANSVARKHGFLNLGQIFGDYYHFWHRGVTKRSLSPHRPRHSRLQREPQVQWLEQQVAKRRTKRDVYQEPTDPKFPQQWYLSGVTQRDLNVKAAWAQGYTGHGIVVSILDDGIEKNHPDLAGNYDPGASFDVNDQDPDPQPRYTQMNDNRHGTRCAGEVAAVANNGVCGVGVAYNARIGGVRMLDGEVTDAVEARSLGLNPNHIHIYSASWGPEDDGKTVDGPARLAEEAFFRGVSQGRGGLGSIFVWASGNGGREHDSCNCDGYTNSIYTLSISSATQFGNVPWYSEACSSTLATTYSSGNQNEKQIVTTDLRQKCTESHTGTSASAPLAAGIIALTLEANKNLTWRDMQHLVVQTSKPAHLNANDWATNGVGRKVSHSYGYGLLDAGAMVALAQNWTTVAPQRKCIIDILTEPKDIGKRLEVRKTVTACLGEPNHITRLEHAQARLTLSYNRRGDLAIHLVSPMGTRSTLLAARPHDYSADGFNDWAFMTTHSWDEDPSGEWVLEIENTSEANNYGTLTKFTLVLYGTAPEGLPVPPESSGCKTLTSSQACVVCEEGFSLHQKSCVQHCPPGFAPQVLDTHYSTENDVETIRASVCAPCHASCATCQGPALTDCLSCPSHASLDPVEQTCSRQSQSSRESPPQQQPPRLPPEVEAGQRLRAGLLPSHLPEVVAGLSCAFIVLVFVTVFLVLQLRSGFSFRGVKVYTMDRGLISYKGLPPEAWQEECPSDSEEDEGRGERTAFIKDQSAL

| Sequence | furin cleavage Z-score (7.5 min) | furin cleavage Z-score (15 min) | furin cleavage Z-score (30 min) |
| --- | --- | --- | --- |
| CAVIAPAVQTAGNASASA [HC1033] | 0.392 (inactive) | 0.329 (inactive) | 0.692 (inactive) |
| CAFFTELDGVAGNASASA [HC1221] | -0.975 (inactive) | -0.00103 (inactive) | -0.854 (inactive) |
| CAEVPCHRPFAGNASASA [HC2407] | -0.191 (inactive) | 0.106 (inactive) | 0.623 (inactive) |
| CAECVVCCSMAGNASASA [HC2140] | 0.85 (inactive) | 1.09 | -0.883 (inactive) |
| CAEVPCHRPYAGNASASA [HC2409] | 0.869 (inactive) | -0.249 (inactive) | 1.01 |
| CAEVVTSCWVAGNASASA [HC2220] | -1.37 (inactive) | 0.202 (inactive) | -0.78 (inactive) |
| CAVVCCSRSYAGNASASA [HC2053] | -1.24 (inactive) | -0.358 (inactive) | 0.798 (inactive) |
| CACVCCSMSYAGNASASA [HC2000] | -0.467 (inactive) | -0.374 (inactive) | 0.0175 (inactive) |
| CAMKKRTKRLAGNASASA [FS-365] | 9.31 (active) | 8.89 (active) | 7.26 (active) |
| CASPSRTKRLAGNASASA [FS-870] | 7.89 (active) | 8.76 (active) | 6.67 (active) |
| CAGKKRTVEMAGNASASA [FS-2861] | -0.948 (inactive) | 0.0508 (inactive) | -1.47 (inactive) |
| CAMWKCLIRLAGNASASA [HC964] | 0.587 (inactive) | 2.14 | 2 |
| CASNQRPKRLAGNASASA [FS-298] | 5.25 (active) | 8.19 (active) | 7.26 (active) |
| CAANRRDVRLAGNASASA [FS-322] | 0.0384 (inactive) | -1.82 (inactive) | 1.41 |
| CAEVVCHRPSAGNASASA [HC2350] | -0.3 (inactive) | 0.778 (inactive) | 0.34 (inactive) |
| CADWMEECSQAGNASASA [HC1808] | 0.73 (inactive) | -0.408 (inactive) | -0.438 (inactive) |
| CAVVCCSMSMAGNASASA [HC2086] | 0.14 (inactive) | -1.35 (inactive) | 0.14 (inactive) |
| CAVPQSFQVAAGNASASA [HC770] | -0.249 (inactive) | -1.95 (inactive) | -0.519 (inactive) |
| CAPSQRSKRPAGNASASA [FS-477] | -0.582 (inactive) | 0.273 (inactive) | -0.55 (inactive) |
| CAVTQRSKRAAGNASASA [FS-388] | 10.4 (active) | 9.15 (active) | 7.46 (active) |
| CAHPQRSKKAAGNASASA [FS-248] | -0.0765 (inactive) | 0.432 (inactive) | 1.4 |
| CATQQRSKRAAGNASASA [FS-1496] | 7.63 (active) | 7.61 (active) | 6.89 (active) |
| CAGWLRSKKAAGNASASA [FS-1530] | -0.625 (inactive) | -0.994 (inactive) | -0.39 (inactive) |

| Sequence | furin cleavage Z-score (7.5 min) | furin cleavage Z-score (15 min) | furin cleavage Z-score (30 min) |
| --- | --- | --- | --- |
| CAGRKPARLIAGNASASA [HC1447] | -1.48 (inactive) | -1.33 (inactive) | -0.697 (inactive) |
| CARHVRISRSAGNASASA [FS-708] | 10.5 (active) | 10.5 (active) | 7.87 (active) |
| CAPAGRISRSAGNASASA [FS-835] | 6.15 (active) | 10.5 (active) | 8.23 (active) |
| CARHVRSYNHAGNASASA [FS-2026] | 0.349 (inactive) | 0.971 (inactive) | 3.01 |
| CAIPLVGAPLAGNASASA [HC229] | -1.25 (inactive) | -1.1 (inactive) | -0.498 (inactive) |
| CAYGVGSSIAAGNASASA [HC512] | -0.889 (inactive) | -1.2 (inactive) | 0.412 (inactive) |
| CALTPLRDWAAGNASASA [HC637] | -0.181 (inactive) | 1.58 | -0.616 (inactive) |
| CAQRQKKVTFAGNASASA [HC1394] | 1.32 | -2.05 (inactive) | -3.25 (inactive) |
| CALDPQARVAAGNASASA [HC1493] | -1.42 (inactive) | -2.18 (inactive) | -0.348 (inactive) |
| CAKCPCQVPSAGNASASA [HC1216] | 0.69 (inactive) | 0.244 (inactive) | -0.458 (inactive) |
| CAQRQRAKRNAGNASASA [FS-1252] | 13.8 (active) | 13.3 (active) | 10.1 (active) |
| CALRLRGPRAAGNASASA [FS-943] | 4.69 (active) | 3.33 | 3.8 (active) |
| CALRPRQRRAAGNASASA [FS-360] | 7.42 (active) | 7.73 (active) | 6.07 (active) |
| CAKCPRQRRAAGNASASA [FS-445] | 7.55 (active) | 6.15 (active) | 7.23 (active) |
| CARRPEGRTWAGNASASA [HC195] | -0.89 (inactive) | 0.845 (inactive) | -0.916 (inactive) |
| CAKIPRFRRIAGNASASA [FS-449] | 0.2 (inactive) | 0.191 (inactive) | 2.93 |
| CAISGIQYLAAGNASASA [HC1045] | -1.05 (inactive) | 0.557 (inactive) | -1.83 (inactive) |
| CAISPRQRRAAGNASASA [FS-543] | 7.77 (active) | 6.99 (active) | 6.1 (active) |
| CALRWRQRRAAGNASASA [FS-272] | 3.83 (active) | 4.93 (active) | 3.79 (active) |
| CAPRARCRRAAGNASASA [FS-138] | 8.91 (active) | 10.2 (active) | 7.25 (active) |
| CALRPRFRREAGNASASA [FS-614] | 10 (active) | 8.78 (active) | 6.07 (active) |
| CAARAACRAAAGNASASA [HC1520] | -1.54 (inactive) | -0.427 (inactive) | -0.259 (inactive) |
